Only some compounds are listed: those with a hit (about 2.4% of all), similar ones and a draw of the others.
ALOX12 inh: Primary qHTS assay for inhibitors of human arachidonate 12S-lipoxygenase (ALOX12): Round 2; purified 12hLO, xylenol orange hydroperoxide absorbance; Potency, µM (doses to about 108 µM), for inactives: at the highest dose activity change, negative = inhibition, actives largely listed as inhibitors; hit rate 1.1% among 580,000; AID 1671190, 2021; active means well fitted curve in the direction sought with a large enough effect; inconclusive means small, poorly fitted or top-dose-only effect, or another doubt; inactive means no such curve, though single readings can be large; an effect the other way counts as inactive or inconclusive; further: on the % scale 0 is the no-effect control and ±100 the full control effect
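Purified human 12hLO (150 nM final) in 25 mM Hepes, 0.01% Triton X-100, pH 7.0 was preincubated 15 min at room temperature with compound. Then 40 uM arachidonic acid was added, 30 min. Hydroperoxide was read by Fe-XO absorbance ratio 573/405 nm.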
Rango dissoc inh: qHTS Assay for Inhibitors of RanGTP induced Rango (Ran-regulated importin-beta cargo) - Importin beta complex dissociation; Snurportin-1 (Homo sapiens) + GTP-binding nuclear protein Ran (Homo sapiens) + Importin …; Biochemical FRET Rango-importin beta, RanGTP-induced dissociation; Potency, µM (titrated, usually from 46.1 µM), without a hit: at the highest dose activity change, negative = inhibition; hit rate 0.071% among 340,000; further: % of control where 0% means no effect; nearly all actives have a fitted effect of over 45% in size
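FRET read at 45 min, room temperature: inhibitors block the CFP/YFP signal rise when RanGTP (0.6 uM Ran, 2 mM GTP, 0.2 uM RCC1) frees Rango (0.1 uM) from importin beta (0.25 uM). Pre-read after 5 min compound exposure flags interference.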
ClpP mod: qHTS Assay for Activators of ClpP; purified B. subtilis ClpP, FRET peptide cleavage, 20 min; hit rate 1.9% among 340,000; ATP-dependent Clp protease proteolytic subunit (Bacillus subtilis (strain 168)), P80244; Potency, µM (top dose mostly 57.5 µM), without a hit: at the top dose activity change, negative = active; active means well fitted falling curve with a large enough effect; inconclusive means small, poorly fitted or top-dose-only effect; inactive means no such curve, though single readings can be large or run the other way; further: the source files actives as falling curves though it sought activators and does not explain the sign; nearly all actives have a fitted effect of over 65% in size
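Buffer: 100 mM Tris/HCl pH8, 100 mM KCl, 0.05% low protease BSA, 2.5% glycerol, 0.01% Tween-20. ClpP 10 microg/mL final; 20 min RT; delta FRET normalized to ADEP and DMSO controls.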
TDP1 inh: qHTS Assay for Inhibitors of Tyrosyl-DNA Phosphodiesterase (TDP1); Tyrosyl-DNA phosphodiesterase 1 (Homo sapiens), Q9NUW8; recombinant TDP1, AlphaScreen DNA substrate cleavage; Potency, µM (doses to about 130 µM), for the others: at the highest dose activity change, negative = inhibition, most hits filed as inhibitors; hit rate 0.28% among 350,000; AID 485290, 2010; active means well fitted curve in the direction sought with a large enough effect; inconclusive means small, poorly fitted or top-dose-only effect, or another doubt; inactive means no such curve, though single readings can be large; an effect the other way counts as inactive or inconclusive; further: on the % scale 0 is the no-effect control and ±100 the full control effect; nearly all actives have a fitted effect of over 40% in size
Target sequence (Q9NUW8 whole entry, looked up): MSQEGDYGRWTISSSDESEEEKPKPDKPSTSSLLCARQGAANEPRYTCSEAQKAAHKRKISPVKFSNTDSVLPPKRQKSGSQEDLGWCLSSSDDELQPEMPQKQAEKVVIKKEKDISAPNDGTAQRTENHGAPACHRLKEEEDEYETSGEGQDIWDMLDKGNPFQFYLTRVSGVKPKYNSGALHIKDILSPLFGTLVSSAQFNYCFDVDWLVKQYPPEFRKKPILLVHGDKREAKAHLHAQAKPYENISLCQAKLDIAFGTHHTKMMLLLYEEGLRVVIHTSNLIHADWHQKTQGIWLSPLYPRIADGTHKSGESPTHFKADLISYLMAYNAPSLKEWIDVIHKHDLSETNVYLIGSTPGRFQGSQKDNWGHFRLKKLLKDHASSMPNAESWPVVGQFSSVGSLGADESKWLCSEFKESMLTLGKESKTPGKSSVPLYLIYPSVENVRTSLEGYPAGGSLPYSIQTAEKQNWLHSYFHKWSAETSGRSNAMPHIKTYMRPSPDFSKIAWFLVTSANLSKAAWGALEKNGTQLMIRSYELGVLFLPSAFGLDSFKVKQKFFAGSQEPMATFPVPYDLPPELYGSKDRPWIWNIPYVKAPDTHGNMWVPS
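Steps: enzyme plus compound, 15 min RT; add biotin/phosphotyrosine-FITC oligonucleotide (15 nM final), react 5 min; add donor/acceptor beads (10 ug/ml final), 10 min; read AlphaScreen. Tdp1 at 1 nM final.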
Rango-impB inh: qHTS Assay for Inhibitors of Rango (Ran-regulated importin-beta cargo) - Importin beta complex formation; hit rate 0.031% among 340,000; Rango CFP/YFP FRET sensor + importin beta, 45 min; Potency, µM (top dose mostly 92.2 µM), inactives show at the top dose inhibition of complex formation; Importin subunit beta-1 (Homo sapiens), Q14974;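 further: 0% = DMSO wells and 100% = buffer wells lacking importin beta; nearly all actives have a fitted effect of over 15% in size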
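FRET biosensor (snurportin 1 IBB flanked by EYFP and cerulean), 50 nM, with compound 5 min, then 0.125 microM importin beta in PBS, 1 mM DTT, 0.02% Tween-20, 0.1% BSA. CFP/YFP ratio read after 45 min at room temperature; pre-read flags interference.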
TSG101-PTAP inh: qHTS Assay for Iinhibitors of HIV-1 Budding by Blocking the Interaction of PTAP/TSG101 | Tumor susceptibility gene 101 protein (Homo sapiens), Q99816 | Fluorescence polarization, FITC-PTAP peptide / Tsg101 binding | Potency, µM (series often up to 115 µM), inactives show at the highest dose activity change, negative = inhibition, hits mostly inhibitors | 340,000 tested, under 10 active | AID 493005, 2010; active means well fitted inhibition curve with a large enough effect in the main read-out, with a control signal flat, not every such curve was filed as active; inconclusive means small, poorly fitted or top-dose-only effect, or effect the other way, or a change in a side signal; inactive means no such curve, though single readings can be large or run the other way; further: % of control where 0% means no effect
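Fluorescence polarization binding of Tsg101 binding domain (10 uM final) to FITC-labeled PTAP peptide (50 nM final) in HEPES pH 7.5 buffer with NaCl, Tween 20, EDTA, TCEP. Compounds added before peptide; binding 20 min at RT.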
* marks the source's active call; other numbers are inactive results; ? = inconclusive; / = no result shown; ! = not confirmed by another sample; [ ] = another dose, or the depositor's remark. Unless noted, the call rests on the fitted dose curve. Potency means the concentration at half of the fitted maximal effect.

SMILES	ALOX12 inh	Rango dissoc inh	ClpP mod	TDP1 inh	Rango-impB inh	TSG101-PTAP inh
Cc1ccccc1C(=O)N1CC2(Cc3ccccc3N([S+](C)(=O)[O-])C2)C1	45µM*	/	/	/	/	/
CCCOC(=O)/C(=C\C=C\c1ccco1)NC(=O)c1ccccc1	35µM*	-16%	/	5%	1%	-7%
CCc1ccc(C(=O)NNC(=O)OC)cc1	40%	1%	14µM*	?	2%	0%
COc1ccc(-c2cc(C(=O)NCCc3ccccc3)c3c(-c4ccccc4)[nH]nc3n2)cc1	-21%	/	13µM*	3%	/	/
O=[N+]([O-])c1cc(Br)c(O)c(/C=N/Nc2nnnn2-c2cccc3ccccc23)c1	11µM*	?	-1%	12%	?	-6%
CCOc1ccc(C(C)NC(=S)NCc2ccc(Cl)cc2)cc1 (stereo unspecified)	40µM*	-3%	1%	5%	5%	-2%
Oc1ccc(C2(c3cccc(Cl)c3)CCCC2)cc1	-56%	/	/	/	/	/
COc1cccc(N2C(=O)NC(=NC3CCCC3)C23CCN([S+](=O)([O-])c2cccs2)C3)c1 (stereo unspecified)	4%[6.33 µM]	/	/	/	/	/
CNC(=O)N1CCC(n2c(C)cnc2C2CC2)CC1	13%	/	/	/	/	/
CCOc1cc(S(=O)(=O)N(Cc2ccccc2)Cc2ccccc2)c(OCC)cc1-n1cnnn1	1%	0%	28µM*	-4%	3%	/
COc1ccc(C)cc1-n1c(-c2ccncc2)n[nH]c1=S	-9%	-3%	1%	0%	0%	-4%
O=C(CSc1nc(-c2ccc(F)cc2)nc2ccc(F)cc12)Nc1cccc(C(=O)O)c1	?	-6%	/	25µM*	0%	-4%
Cc1ccc(S(=O)(=O)Nn2c(O)c(C=C3N=c4ccccc4=N3)sc2=S)cc1	35µM*	24%	-3%	5%	-1%	-3%
O=C1CCCc2c1[nH]c1ccc(CN3CCCCC3)cc21	?	-9%	28µM*	-4%	0%	-7%
Cc1ncsc1C(=O)N1N=C2/C(=C/c3ccccc3)CCCC2C1c1ccccc1 (stereo unspecified)	-8%	-12%	35µM*	-5%	-4%	-2%
COc1ccc(/C(N)=N/OC(=O)Cc2ccc(C)cc2)cc1	-7%	-1%	/	-11%	0%	5%
COc1cc(OC)cc(C(=O)N2CCC3(C2)NC(=O)N(Cc2ccc(Cl)cc2)C3=O)c1 (stereo unspecified)	-23%	/	/	/	/	/
O=C(CN1C(=O)NC2(CCCCC2)C1=O)N1CCCCC1	29%	/	/	/	/	/
COc1cc(NC(=O)Cn2nc3c(cc2=O)CCCCC3)cc(OC)c1OC	31%	/	/	/	/	/
O=S(=O)(c1ccccc1Br)N1CCNCC1	9%	/	/	/	/	/
CCOc1ccc(C(=O)CCCC(=O)c2ccc(OCC)cc2)cc1	3%	14%	1%	/	?	-5%
CCn1c2ccccc2c2cc(/C=N/NC(=O)c3cccc(C)c3)ccc21	-4%	-5%	-18%	-5%	5%	-4%
Cc1ccc(-c2nc3ccc(Br)cn3c2Cc2ccsc2)cc1	3.2µM*	/	-3%	/	/	/
COc1ccc(CNC(=O)c2cc3c(=O)n(Cc4cccs4)ccc3nc2C)cc1	-16%	/	14µM*	8%	/	/
CCC(CC)C(=O)Nc1nnc(-c2cccs2)s1	-9%[57.4 µM]	2%	25µM*	-4%	-1%	1%
SMILES	ALOX12 inh	Rango dissoc inh	ClpP mod	TDP1 inh	Rango-impB inh	TSG101-PTAP inh
COc1nc(-c2ccccc2)ccc1-c1noc(-c2ccccc2)n1	2%	8%	?	5%	-1%	7%
COc1ccc(CN2CCOc3ccc(CN4CCC(Oc5cccnc5)CC4)cc3C2)cc1	-2%	/	/	/	/	/
Cc1c(CCl)cc(C(=O)O)cc1CCl	5.6µM*	/	/	/	/	/
Cc1ccc(C2Nc3ccccc3C(=O)N2Cc2ccco2)cc1 (stereo unspecified)	?	-7%	25µM*	0%	-1%	-5%
CCOC(=O)c1[nH]c2ccc(F)cc2c1NC(=O)C(C)N1CCc2cc(OC)c(OC)cc2C1 (stereo unspecified)	?	7%	20µM*	7%	1%	-4%
CCOC(=O)c1cc(C#N)c(SC)nc1C	0%	-7%	2%	5%	-1%	-2%
Cc1c(C(=O)NCc2ccccc2)sc2nc[nH]c(=O)c12	-21%	/	-52%	7%	/	/
CC(C)CCCC1CN(C(=O)c2cn(CCCN)nn2)CCO1 (stereo unspecified)	52%	/	/	/	/	/
COc1ccccc1C1NC(=S)NC2=C1CCc1ccccc12 (stereo unspecified)	28µM*	/	/	/	/	/
Fc1ccc(N/N=C/c2ccccc2Cl)c(F)c1	3.2µM*	/	/	/	/	/
C=CCO[C@@H]1CCN(C(=O)COCC(=O)O)[C@H](C(=O)N[C@@H](Cc2cccs2)C(N)=O)C1	4%	/	/	/	/	/
O=C(N/N=C/c1ccccc1)c1ccc(-c2ccccc2)cc1	8%	0%	-2%	/	1%	0%
O=C(Nc1ccc2nc(SCc3ccc(I)cc3)sc2c1)C1CCCCC1	3%	/	/	/	/	/
CC(Sc1ccccc1)C(=O)Nc1ccc(N2CCN(C)CC2)nc1 (stereo unspecified)	2%	/	/	/	/	/
COc1ccc(S(=O)(=O)N2CCN(c3ncccn3)CC2)cc1OC	35µM*	-2%	0%	/	?	1%
Cc1ccc(NC(=O)N2CCC[C@H]2C(=O)N2CCCCCCNC(=O)CC2)cc1C	13%	/	/	/	/	/
CCOCCCNC(=O)COc1ccc2c(=O)c(-c3ccc(Cl)cc3)c(C)oc2c1	-57%	/	/	/	/	/
Cc1cccc2cc(C(c3nnnn3CC3CCCO3)N3CCOCC3)c(=O)[nH]c12 (stereo unspecified)	0%	-8%	?	4%	2%	-4%
